This passage reports growth inhibition results from PubChem BioAssay (NCI).

About 79,000 compounds went through this panel and 15% of them were active in at least one assay; those are over-represented in the sample as a whole. A number with no mark means an inactive call. Activity calls are given as the source filed them. No stated cut-off is given here; in the data, active means growth inhibition above about 70%; inactive means the rest.

A short description of the assay: NCI Yeast Anticancer Drug Screen. Data for the mlh1 rad18 strain (AID 175). The following applies: S. cerevisiae mlh1 rad18 strain growth inhibition; at 50.0 µM; hits give high values. The method, then:
Growth inhibition of yeast strains with defined genetic alterations is measured as a screen for potential anti-cancer activity. Selected strains with alterations in DNA damage repair or cell cycle control were exposed to compounds and growth inhibition was measured relative to vehicle treated controls. The strain used in this assay is mlh1 rad18
Turning to `CCOc1cn(C2CC(O)C(CO)O2)c(=O)[nH]c1=O` (stereo not given), the growth inhibition was 23.6%. The result for `S=c1nn[nH]n1-c1cccc2ccccc12` reads -3.8%; that for `CCO/C=N/c1oc(-c2ccccc2)nc1C#N`, 1.1%. Turning to `O=C(O)CCCc1ccc(Oc2ccccc2)cc1`, the growth inhibition was -6.6%. Turning to `CCC(C)(C)c1ccc(OCCCCNC(=O)c2ccc3ccccc3c2O)c(C(C)(C)CC)c1`, the growth inhibition was 3.15%. The result for `COC(=O)C1c2ccc(C)cc2-c2cc(C)ccc21` reads 32.6%. The result for `CCOc1ccc(Nc2nc(C)c(C(=O)CC(=O)C(=O)Nc3ccc(C(C)C)cc3C(C)C)s2)cc1` reads -38.4%; that for `CC(C)(C)/C(=N\O)c1ccccc1`, -23.3%; that for `O=CC(O)C(O)C(O)C(O)C(=O)O.O=CC(O)C(O)C(O)C(O)C(=O)O.[NH-]C1CCCCC1[NH-].[Pt+2]` (stereo not given), -41%. For `C1=CCc2cc3c(cc2=C1)C=c1ccccc1=3`, the growth inhibition was -19.4%.

On to `O=C(O)CCC(=O)NC1c2ccccc2Oc2ccccc21`, for which the growth inhibition is 5.95%. Under `CC1(C)CC2(CC(C)(C)N1O)NC(=O)OC2=O` stands 1.3%; under `C[n+]1cccc(C(=O)c2ccccc2)c1`, 6.5%; under `Cc1ccc(C(=O)Nc2c(C)cccc2C)cc1`, -5.95%.

As for `COc1ccc(OC)c(-c2nc3ccccc3c(=O)[nH]2)c1`, the growth inhibition is 0%. Turning to `Cc1ccc2c(=O)[nH]cnc2c1`, the growth inhibition was -2.15%. The result for `COc1ccccc1C(N)c1ccccc1` (stereo not given) reads 13.6%. Under `O=C(OC[P+](c1ccccc1)(c1ccccc1)c1ccccc1)c1ccccc1` stands 81.2% (active). Under `O=C(c1ccc(F)cc1)c1ccc([N+](=O)[O-])cc1` stands 12.1%; under `CCNC(=O)Oc1cccc(NC(=O)CC)c1`, 3.7%; under `CC1(C)CC(N2CCN(C3CC(C)(C)NC(C)(C)C3)CC2)CC(C)(C)N1`, -29.6%. As to `C#CC1(c2ccccc2)OCCO1`, the growth inhibition was 27.4%. Regarding `CC12CC(=O)Nc3ccccc3N1C(c1ccccc1)=NO2` (stereo not given), the growth inhibition was -7.4%. The result for `CC(C)=NNC(=O)Nc1cccc(C)c1C` reads -6.7%. The result for `CCCCC(C)C(C)O` (stereo not given) reads -0.8%; that for `CCCCCCC(O)CCCCCCCCCCCO` (stereo not given), 15.5%; that for `COc1cc(C(=O)O)ccc1OC(C)=O`, 1.35%. As for `CCCCCCCC/C=C/CCCCCCCC(=O)OCC(C)(C)N1C(=O)CCC1=O`, the growth inhibition was -7.3%. Take `CSc1nnc(SC)s1`: the growth inhibition is -9.35%. Under `COC(=O)N1N=C(c2ccccc2)C(C(=O)OC)(C(=O)OC)c2ccccc21` stands 36.8%. Under `C#CC1(O)CCC2[C@@H]3CCc4cc(Oc5nc(F)nc(-c6c7ccccc7cn6C)n5)ccc4C3CC[C@@]21C` (stereo not given in full) stands 42.8%; under `N=c1nc2ccc3ccccc3c2nn1-c1ccc([N+](=O)[O-])cc1`, 27.2%. Under `COC(=O)CCCC(NC(=O)c1ccc([N+](=O)[O-])cc1)C(=O)OC` (stereo not given) stands 14.9%. As for `CCCCCCCCCCOC(=O)C(C)O` (stereo not given), the growth inhibition was -4.75%. Turning to `CCC1CCN(CC)CC1`, the growth inhibition is -4.1%. Regarding `Cc1cn(C2CC(O)C(CO)O2)c(=O)nc1NC1CC1` (stereo not given), the growth inhibition was 3.15%.

`CC(c1ccccc1)C(OCc1ccccc1)OCc1ccccc1` (stereo not given): the growth inhibition is 1.2%. The result for `CCOC(=O)c1[nH]c(CC(=O)O)c(C(=O)OC)c1C` reads 7.3%; that for `O=S(=O)(O)c1ccccc1`, 1.25%. Take `CCOC(=O)c1c(-c2ccccc2)c(-c2ccccc2)cn1C`: the growth inhibition is 24.3%.
